CDC25B-CDK2 inh: human CDC25B-CDK2/CyclinA binding inhibition; z-score (no concentration beside the values); HTRF CDC25B-CDK2/CyclinA binding, anti-His/anti-Flag; active compounds read high; 0.72% of 94,000 active; P30305+P24941; in the data active means z-score above about 3.2
HIV TAR-Tat: HIV-1 TAR-Tat binding disruption; 0.6% of 100,000 active; z-score (test concentration not listed); HIV-1 TAR RNA, Tat peptide displacement FRET; active compounds read high; active means z-score of 3 or more in at least 2 runs
Numbers without * were called inactive; nt = not tested or not shown. An excerpt weighted towards active compounds, which were near 0.9% of everything screened.

SMILES	CDC25B-CDK2 inh	HIV TAR-Tat
COC(=O)C1C(c2cccnc2)c2c([nH][nH]c2=O)CC1(C)O (centres undefined)	-1.1	-0.63
CCOc1ccccc1NC(=O)N1c2ccccc2NC2=C(C(=O)CCC2)C1c1cccs1 (centres undefined)	nt	21*
CCOC(=O)N1CCc2c(sc3c2C(=O)NC(c2cccc(Br)c2)N3)C1 (centres undefined)	6.4*	-1.1
C=CCOc1ccc(-c2nc3c(c(=O)[nH]2)Cc2cc(F)ccc2O3)cc1	-2	0.92
Cc1cc(C)n(-c2nnc(Nc3ccccc3C)c3ccccc23)n1	nt	1.4
CC(=O)Oc1cccc(O)c1	nt	1.3
OCCSCCc1ccncc1	-1.2	0.52
COc1ccc(-c2nc3c(c(=O)[nH]2)Cc2cc(Br)cc(OC)c2O3)cc1O	-1.8	1.7
Cc1c(C(=O)O)sc2ncnc(NCc3ccc4c(c3)OCO4)c12	nt	5*
CC(=O)N1CCCc2cc(S(=O)(=O)N3CCCC(C(=O)N4CCc5ccccc54)C3)ccc21 (centres undefined)	nt	1.2
O=C(NCc1ccc2c(c1)OCO2)c1ccc2nc(-c3ccco3)c(-c3ccco3)nc2c1	nt	60*
COc1cc2ncc(S(=O)(=O)c3ccc(C)cc3)c(N3CCCC3)c2cc1OC	9.6*	-0.63
CC(=O)N1CCC(C(=O)O)CC1	-0.53	nt
Cc1cc2c(NC(=O)Nc3ccc(C(C)(C)C)cc3)cccc2nn1	-2	nt
COc1cc(C2Nc3cccc4cccc(c34)N2)ccc1O	0.77	7.3*
CC1(C)OC(=O)C(=Cc2ccc(OCc3ccc(F)cc3)c([N+](=O)[O-])c2)C(=O)O1	-1.6	nt
CC(=O)Nc1sc2c(c1C#N)CCCC2	0.23	0.23
Cc1ccc(C(=O)CSc2nnc3c(n2)[nH]c2ccccc23)cc1	0.34	1.3
COc1cccc2c1OC1=C(C(=O)CC(C)(C)C1)C2CC(=O)c1ccc(O)cc1 (centres undefined)	-1.1	0.82
CSc1nc2c(c(=O)[nH]1)C(c1cccc(O)c1)CC(=O)N2 (centres undefined)	-2.4	2.8
Cn1c(=O)c2cc(C(=O)NC3CCCC3)sc2c2ccccc21	3*	-0.7
Cc1nc(NC2=NCN(Cc3ccco3)CN2)nc2ccccc12	-1.2	1.8
O=C(NCCCN1CCCC1)C1CCN(c2nnc(N3CCCCC3=O)s2)CC1	nt	2.1
O=c1cc(COc2ccc(Cl)cc2)nc2sc(-c3ccco3)nn12	-0.91	36*
CCCC(=O)N1c2ccccc2C(=C2SC(C(=O)OC)=C(C(=O)OC)S2)C(=S)C1(C)C	-4.6	0.88
SMILES	CDC25B-CDK2 inh	HIV TAR-Tat
CC(=O)Nc1nc(C)c(-c2csc(NCc3ccccc3)n2)s1	6.8*	nt
O=C(Nc1ccccc1Br)C1=Cc2sc3c(c2CS1)CCCC3	nt	-3.5
COc1ccc(Nc2cc(C)nc(N3CCCCC3)n2)cc1	0.5	0.89
Cn1nccc1NC(=O)CN(CC(=O)O)Cc1ccccc1	-0.68	nt
Cc1[nH]c(=O)[nH]c(=O)c1C1N2CC3(C)CN1CC(c1ccccc1)(C2)C3=O (centres undefined)	-1.3	1.5
O=C(CSc1nnnn1-c1ccccc1)Nc1ncc2c(n1)CC(c1ccco1)CC2=O (centres undefined)	15*	-4.7
CC(=O)N1c2ccccc2CC1C(=O)NC1CCCCC1 (centres undefined)	nt	2.1
Cc1ccc(C)n1-c1cc(C(=O)O)ccc1Cl	1.5	nt
COc1ccc2c(c1)OCC(Cc1ccc(OC)c(OC)c1)C2=O (centres undefined)	nt	14*
CN1C(C(=O)N2CCOCC2)=CC(c2ccc3c(c2)OCO3)=NS1(=O)=O	0.1	1.1
COc1cc(-c2coc3cc(OC)c(OC)c(OC)c3c2=O)cc(OC)c1OC	nt	3.2
CCCc1cc(=O)n2nc(N3CCC(C(=O)NCCN4CCCC4)CC3)sc2n1	-0.43	3.1
CSc1ccc(C2CC(=O)N3CN(c4ccc(F)cc4)CSC3=C2C#N)cc1 (centres undefined)	5.2*	-4.9
Oc1ccc(/C=C/c2ccc(/C=C/c3ccc(O)cc3)c(Br)c2)cc1	-0.23	nt
Cc1cccn2c(=O)c3cc(C#N)c(=O)n(-c4ccccc4Br)c3nc12	-2.3	0.37
COC(=O)c1ccc(Nc2nncc(=O)[nH]2)cc1	6.3*	0.52
O=c1c(NC2CCCCC2)c(-c2ccccc2)c1=O	nt	1.1
O=C(O[C@@H]1Cc2c(O)cc(O)cc2O[C@@H]1c1cc(O)c(O)c(O)c1)c1cc(O)c(O)c(O)c1	nt	25*
COc1ccc(Cl)c(Cn2cnc3c2c(=O)n(C)c(=O)n3C)c1	-0.26	nt
Cc1ccc(CS(=O)(=O)c2ncc(Cl)c(C(=O)Nc3nnc(C(C)C)s3)n2)cc1	5.5*	0.97
COc1cccc(NC(=O)Nc2sc3nc4n(c(=O)c3c2C)CCC(C)CC4)c1 (centres undefined)	-3	0.79
COc1ccc(-c2[nH]nc3nc(-c4cc(Cl)ccc4O)cc(C(=O)O)c23)cc1	nt	3.8
c1ccc(-c2noc(NCc3cccs3)n2)cc1	nt	0.65
O=C(CCS(=O)(=O)c1cc2c(cc1Cl)NC(=O)CO2)Nc1cccc(Br)c1	nt	-1.2
CCOc1ccc(-n2nnc(-c3nc(-c4ccc(C)cc4)no3)c2N)cc1	nt	-0.14
SMILES	CDC25B-CDK2 inh	HIV TAR-Tat
Cc1ccc(OCc2cc(=O)n3nc(-c4ccccc4)sc3n2)cc1C	1.7	4.5*
Cc1ccc2c(c1)-c1cc(C)nn1C(c1cccc(O)c1O)N2 (centres undefined)	1.8	19*
CCC(C(=O)NCc1cccs1)n1nc(C)c2sc3ccccc3c2c1=O (centres undefined)	-2.7	4*
O=C(CSc1nc2c(c(=O)[nH]1)CCCC2)Nc1ccccc1F	-1.6	15*
O=c1[nH]c2ccc(S(=O)(=O)N3CCN(c4ccccc4)CC3)cc2[nH]c1=O	-0.51	nt
COC(=O)c1cc(S(=O)(=O)N(C)CC(=O)Nc2ccc3c(c2)OCO3)cn1C	nt	-1.4
COCCNC(=O)CCc1nc2sc3c(c2c(=O)[nH]1)CCCCC3	nt	0.44
Fc1ccc(C2Nc3cccc4cccc(c34)N2)cc1	-1.3	13*
O=C(NC1CCOCC1)N1CCN(c2ccccc2)CC1	-0.43	0.18
Fc1ccccc1N1CCN(Cc2csc3c2CCCC3)CC1	nt	1
CCCN(CCC)C(=O)Nc1cn(CC(C)C)c(=O)c2ccccc12	nt	1.9
COc1ccc(-c2nc(CSCc3csc(C)c3C)c(C)o2)cc1OC	nt	2.3
c1ccc(-c2cn(-c3ccccc3)c3ncnc(NC4CC4)c23)cc1	-1.5	-0.42
Cc1ccc(S(=O)(=O)Cc2nc3sc(C)c(C)c3c(=O)[nH]2)cc1	0.34	0.09
CCOC(=O)c1ccc2nc(-c3ccc(C)cc3)cc(OCC)c2c1	-1.8	2.2
Nc1c(-c2nc(-c3ccccc3Cl)no2)nnn1-c1ccccc1Cl	nt	-0.01
CCOC(=O)c1sc2nc(C)nc(Oc3ccc(OCC)cc3)c2c1C	nt	-0.13
O=C(O)c1cc(-c2cn[nH]c2-c2ccccc2)nc2ccc3ccccc3c12	22*	nt

Compound activity deposited in PubChem by Center for Chemical Genomics, University of Michigan.
